Among the data in PubChem BioAssay (EPA / NIEHS) are outcome values, retold here.

Results filed as inconclusive are left out. Calls of active or inactive are those of the source. Rule for the calls: active = hit-call score of the fitted dose curve at least 0.9, where 1 is the maximum; inconclusive = response in the unintended direction; inactive = score below 0.9.

Chain of human AKT serine/threonine Kinase 2 (AKT2), AKT2 (gene 208) (P31751 whole entry, looked up): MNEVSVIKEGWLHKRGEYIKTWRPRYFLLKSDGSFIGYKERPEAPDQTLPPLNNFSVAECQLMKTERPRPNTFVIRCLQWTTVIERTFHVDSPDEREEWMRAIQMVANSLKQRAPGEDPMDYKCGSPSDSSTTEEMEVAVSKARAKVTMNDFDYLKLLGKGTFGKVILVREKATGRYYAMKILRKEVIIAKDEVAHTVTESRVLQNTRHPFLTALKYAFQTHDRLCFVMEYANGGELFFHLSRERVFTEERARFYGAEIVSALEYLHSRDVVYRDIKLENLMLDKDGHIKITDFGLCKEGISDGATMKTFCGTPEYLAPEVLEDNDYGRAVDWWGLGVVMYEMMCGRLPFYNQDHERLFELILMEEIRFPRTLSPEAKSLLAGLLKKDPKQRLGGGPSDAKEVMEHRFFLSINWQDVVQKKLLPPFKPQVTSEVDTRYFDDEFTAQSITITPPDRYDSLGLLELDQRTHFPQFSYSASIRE

This assay concerns the target human AKT serine/threonine Kinase 2 (AKT2), AKT2 (gene 208) (UniProt P31751). The experiment in a line: NVS_ENZ_hAKT2: NovaScreen (NVS) Enzymatic Assay for human AKT serine/threonine Kinase 2 (AKT2) (AID 2283141). The procedure: NVS_ENZ_hAKT2 is a biochemical, single-readout assay that uses extracted gene-proteins in a cell-free assay. Measurements were taken 1 hour after chemical dosing in a 384-well plate.NVS_ENZ_hAKT2 is one of one assay component(s) measured or calculated from the NVS_ENZ_hAKT2 assay. It is designed to make measurements of enzyme activity, a form of enzyme reporter, as detected with fluorescence intensity signals by Fluorescence and electrophoretic mobility shift technology.Data from the assay component NVS_ENZ_hAKT2 was analyzed into 1 assay endpoint. This assay endpoint, NVS_ENZ_hAKT2, was analyzed in the positive analysis fitting direction relative to DMSO as the negative control and baseline of activity. Using a type of enzyme reporter, loss-of-signal activity can be used to understand changes in the enzymatic activity as they relate to the gene AKT2. Furthermore, this assay endpoint can be referred to as a primary readout, because this assay has produced multiple assay endpoints where this one serves a enzymatic activity function. To generalize the intended target to other relatable targets, this assay endpoint is annotated to the kinase intended target family, where the subfamily is serine/threonine kinase.
Binding assays used specific radioligands (tritiated, iodinated) with non-radioactive competitive displacement ligands in agonist or antagonist protocols (as indicated) and various reference compounds and inhibitors to titrate specific binding to receptors and transporters. Most enzyme assays (CYPs, kinases, phosphatases, proteases, HDACs) used recombinant protein and specific substrates (fluorescence mostly, some colorimetric and radioactive) and inhibitors, followed by a biochemical separation of substrate and product. All assays for the biochemical HTS were initially run in duplicate at a single concentration (10 uM for CYP450 assays and 25 uM for all others). Assay-chemical combinations meeting a pre-defined threshold (e.g., 30% inhibition and other criteria defined below) were then run in singleton concentration-response format with maximum concentration of 20 uM for CYPs and 50 uM for all others. Each assay was run with positive and negative controls, and concurrent controls on every plate. The follow-up (secondary) screen tested active chemical-pairs in concentration series, as well as a few additional assays not tested in the primary screen, some selected negative inactives, and several cases re-run in the concentration series for confirmatory purposes.
As to `Cc1ccc(N)c(N)c1`, the compound was called inactive.
On to `CCCCCCCCn1sccc1=O`, for which the call was inactive.
The value for `O=C(O)C1C2CCC(O2)C1C(=O)O` (stereo unspecified) was “inactive”.
The value for `CCC[CH2][Sn]([Cl])([CH2]CCC)[CH2]CCC` was “inactive”; that for `O=P(OCCCl)(OCCCl)OCCCl` was “inactive”.
For `O=C1CCCO1` the value was “inactive”.
On to `CCNS(=O)(=O)C(F)(F)C(F)(F)C(F)(F)C(F)(F)C(F)(F)C(F)(F)C(F)(F)C(F)(F)F`, for which the outcome was inactive.
The value for `c1ccc(NNc2ccccc2)cc1` was “inactive”.
The value for `Cc1ccc(N=C=O)cc1N=C=O` was “inactive”; that for `C[N+](C)(C)CC1CO1` (stereo unspecified) was “inactive”.
As for `CN(C)C(=O)Nc1ccc(Cl)cc1`, the compound was called inactive.
